From PubChem BioAssay (EPA / NIEHS)
Active and inactive are the calls of the source. Rule for the calls: active = hit-call score of the fitted dose curve at least 0.9, where 1 is the maximum; inactive = score below 0.9.

Assay: ATG_TCF_b_cat_CIS: Attagene CIS-FACTORIAL HepG2 Assay for human T-Cell-Factor with beta-catenin (TCF/b-cat) (AID 2282965)
Conditions: HepG2 TCF/beta-catenin cis-reporter transcription, actives raise or lower the signal
Description: ATG_CIS is a cell-based, multiplexed-readout assay that uses HepG2, a human liver cell line, with measurements taken at 24 hours after chemical dosing in a 24-well plate.ATG_TCF_b_cat_CIS is one of 52 assay component(s) measured or calculated from the ATG_CIS assay. It is designed to make measurements of mRNA induction, a form of inducible reporter, as detected with fluorescence intensity signals by Reverse transcription polymerase chain reaction (RT-PCR) and Capillary electrophoresis technology.Data from the assay component ATG_TCF_b_cat_CIS was analyzed into 1 assay endpoint. This assay endpoint, ATG_TCF_b_cat_CIS, was analyzed with bidirectional fitting relative to DMSO as the negative control and baseline of activity. Using a type of inducible reporter, measures of mRNA for gain or loss-of-signal activity can be used to understand the reporter gene at the transcription factor-level as they relate to the gene TCF7 and TCF7L2 and LEF1 and TCF7L1. Furthermore, this assay endpoint can be referred to as a primary readout, because this assay has produced multiple assay endpoints where this one serves a reporter gene function. To generalize the intended target to other relatable targets, this assay endpoint is annotated to the dna binding intended target family, where the subfamily is HMG box protein.
Human liver HepG2 cells are transiently transfected with multiple reporter transcription units (MRTUs) in 6-well plates using FuGene 6 reagent (Roche; 3 ml FuGene/1 mg DNA). The MRTU constructs are regulated by a cis-regulating element (promoter). […] A major difference between the CIS and TRANS system is that in CIS activities of endogenous TFs are measured, whereas the TRANS assay evaluates changes in activities of exogenous, chimeric NR-Gal4 proteins. […] At the end of 24 hour incubation, total RNA was isolated using TriZol reagent (Invitrogen). The isolated RNA is then reverse-transcribed using oligo(dT) primer and Mo-MLV reverse transcriptase (Invitrogen) with DNAse I (Ambion) treatment for 30 min. The one-tenth of the produced cDNA was amplified by PCR using Taq DNA polymerase (Invitrogen) and two reporter sequence-specific primers. The PCR products were fluorescently labeled by primer extension with 6-arboxyfluorescein (6-FAM) 5'-labeled reporter sequence-specific primer (2 min at 95 C, 20 s at 68 C and 10 min at 72 C) and these products were digested with 5U of HpaI (New England Biolabs) for 2h at 37 C. The fragments were purified using Qiaquick PCR columns (Qiagen), analyzed on an ABI 3130xL genetic analyzer (Applied Biosystems) with peak positions identified by using a set of X-rhodamine (ROX)-labeled MapMarker1000 molecular weight standards (BioVentures). The raw capillary electrophoresis data was processed using Attagraph software (Attagene).

Structure (SMILES) | outcome | AC50
O=C1CCCCCCCCCCCCCC1 | inactive | –
CC(C)=CCOC(=O)c1ccccc1 | inactive | –
COC(=O)/C=C\C(=O)OC | inactive | –
COC(OC)C(C)c1ccccc1 (stereo not given) | inactive | –
Cc1cc(-n2nc3ccc(Cl)cc3n2)c(O)c(C(C)(C)C)c1 | inactive | –
C=CCOC(=O)C(=C)C | inactive | –
CCCCNC(N)=O | inactive | –
COc1cccc(OC)c1C(=O)O | inactive | –
CC(=O)OC(C)(C)Cc1ccccc1 | inactive | –
O=C(O)c1cc(Cl)cc(Cl)c1O | inactive | –
O=[N+]([O-])c1ccccc1C(F)(F)F | inactive | –
Oc1ccc(Cl)cc1C1CCCC1 | – | 61.4 µM (active)
C=C(C)C(=O)OCC1CCCO1 (stereo not given) | inactive | –
CCCCCC1CCCC(=O)O1 (stereo not given) | inactive | –
CCCCCCC(O)CCCCCCCCCCC(=O)OC (stereo not given) | inactive | –
CNC[C@H](O)[C@@H](O)[C@H](O)[C@H](O)CO | inactive | –
OCCc1ccccn1 | inactive | –
O=C1NC(=O)[C@@H]2CC=CC[C@H]12 | inactive | –
CC(O)(P(=O)(O)O)P(=O)(O)O | inactive | –
C=C(C)C(=O)OCCCCCC | inactive | –

Structure (SMILES) | outcome | AC50
NC(=O)c1ccc(N)cc1 | inactive | –
CC(C)CC(=O)O | inactive | –
O=C(O)/C=C\C(=O)O | inactive | –
NC(N)=Nc1nc(CSCCC(N)=NS(N)(=O)=O)cs1 | inactive | –
CCCOCCC | inactive | –
Brc1ccc(Oc2ccc(Br)cc2)cc1 | inactive | –
COc1c2occc2cc2ccc(=O)oc12 | inactive | –
CN1CCCC1 | inactive | –
CCC(C)C1N=C(C)C(C)S1 (stereo not given) | inactive | –
O=C(C1CCCCC1)N1CC(=O)N2CCc3ccccc3C2C1 (stereo not given) | inactive | –
O=C(CC(C(=O)OC1CCCCC1)S(=O)(=O)O)OC1CCCCC1 (stereo not given) | inactive | –
CCCC[N+]1(C)CCCC1 | inactive | –
CC[N+](CC)(CC(=O)Nc1c(C)cccc1C)Cc1ccccc1 | inactive | –
Nc1ccc(S(=O)(=O)Nc2cnc3ccccc3n2)cc1 | inactive | –
CC(C)CC(=O)CC(C)CC(C)C (stereo not given) | inactive | –
CC(=O)CCc1ccccc1 | inactive | –
CC(C)(C)NC(=O)[C@@H]1CN(Cc2cccnc2)CCN1C[C@@H](O)C[C@@H](Cc1ccccc1)C(=O)N[C@H]1c2ccccc2C[C@H]1O | inactive | –
C=C1CC[C@H]2C[C@@H]1C2(C)C | inactive | –
CCC(C)=NO | inactive | –
O=C(OCc1ccccc1)c1ccccc1 | inactive | –
